Data taken from PubChem BioAssay AID651642 (Sanford-Burnham Center for Chemical Genomics, 2012).
Active and inactive are the calls of the source.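 The calls were made as follows: active = average half-effect concentration of 10 µM or less in every one of the four cell panels; inactive = the rest.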

System: H9c2
Assay: cardiomyocyte survival under oxidative or metabolic stress – cell-based, panel, H9c2 and HL-1, H2O2, 2-deoxyglucose, ATP luminescence, SAR follow-up (AID 651642)
Conditions: H9c2/HL-1 cardiomyocyte 2-deoxyglucose damage, mean of runs, with 2-deoxyglucose

| SMILES | outcome |
| --- | --- |
| COc1cc(-c2cc(C(=O)NCC(=O)Nc3cccc(C(C)=O)c3)c3ccccc3n2)cc(OC)c1OC | active |
| CCOC(=O)c1cccc(NC(=O)CNC(=O)c2cc(-c3cc(OC)c(OC)c(OC)c3)nc3ccc(F)cc23)c1 | active |
| COc1cc(-c2cc(C(=O)Nc3cccc(C(C)=O)c3)c3cc(F)ccc3n2)cc(OC)c1OC | inactive |
| COC(=O)CNC(=O)c1cc(-c2cc(OC)c(OC)c(OC)c2)nc2ccccc12 | inactive |
| CCOC(=O)c1cccc(NC(=O)CNC(=O)c2cc(-c3cc(OC)c(OC)c(OC)c3)nc3ccc(OC)cc23)c1 | active |
| COc1ccc2c(c1OC)C(=O)N1c3ccccc3C(=O)N(Cc3ccc(C)cc3)C21 (configuration not stated) | inactive |
| COc1ccccc1CN1C(=O)c2ccccc2N2C(=O)c3c(ccc(OC)c3OC)C12 (configuration not stated) | inactive |
| CCOC(=O)c1cccc(NC(=O)c2cc(-c3cc(OC)c(OC)c(OC)c3)nc3c(Cl)cccc23)c1 | inactive |
| COc1cc(-c2cc(C(=O)NCC(=O)Nc3cccc(C(C)=O)c3)c3cccc(Cl)c3n2)cc(OC)c1OC | inactive |
| COc1cc(-c2cc(C(=O)Nc3cccc(C(=O)NCc4ccccc4)c3)c3ccccc3n2)cc(OC)c1OC | active |
| COc1cc(-c2cc(C(=O)Nc3cccc(C(C)=O)c3)c3cccc(Cl)c3n2)cc(OC)c1OC | inactive |
| CCOC(=O)c1cccc(NC(=O)CNC(=O)c2cc(-c3cc(OC)c(OC)c(OC)c3)nc3ccc(C)cc23)c1 | active |
| COc1ccc2c(c1OC)C(=O)N1c3ccccc3C(=O)N(Cc3ccccc3Br)C21 (configuration not stated) | inactive |
| COc1ccc2c(c1OC)C(=O)N1c3ccccc3C(=O)N(Cc3ccccn3)C21 (configuration not stated) | inactive |
| CCOC(=O)c1cccc(NC(=O)CNC(=O)c2cc(-c3cc(OC)c(OC)c(OC)c3)nc3ccccc23)c1 | inactive |
| COc1ccc2c(c1OC)C(=O)N1c3ccccc3C(=O)N(Cc3ccccc3C)C21 (configuration not stated) | inactive |

| SMILES | outcome |
| --- | --- |
| COc1cc(-c2cc(C(=O)Nc3cccc(C(=O)N4CCOCC4)c3)c3ccccc3n2)cc(OC)c1OC | inactive |
| COc1ccc2nc(-c3cc(OC)c(OC)c(OC)c3)cc(C(=O)NCC(=O)Nc3cccc(C(C)=O)c3)c2c1 | active |
| COc1cc(-c2cc(C(=O)Nc3cccc(-c4nn[nH]n4)c3)c3ccccc3n2)cc(OC)c1OC | inactive |
| COc1ccc2c(c1OC)C(=O)N1c3ccccc3C(=O)N(Cc3ccncc3)C21 (configuration not stated) | inactive |
| COC(=O)CNC(=O)c1cccc(NC(=O)c2cc(-c3cc(OC)c(OC)c(OC)c3)nc3ccccc23)c1 | active |
| COc1cc(-c2cc(C(=O)NCC(=O)Nc3ccc(C(C)=O)cc3)c3ccccc3n2)cc(OC)c1OC | inactive |
| COc1cc(-c2cc(C(=O)NCC(=O)Nc3cccc(C(C)=O)c3)c3cc(C)ccc3n2)cc(OC)c1OC | inactive |
| CCOC(=O)c1cccc(NC(=O)c2cc(-c3cc(OC)c(OC)c(OC)c3)nc3ccc(Cl)cc23)c1 | inactive |
| CCOC(=O)c1cccc(NC(=O)CNC(=O)c2cc(-c3cc(OC)c(OC)c(OC)c3)nc3c(Cl)cccc23)c1 | inactive |
| COc1cc(-c2cc(C(=O)Nc3cccc(C#N)c3)c3ccccc3n2)cc(OC)c1OC | inactive |
| CCOC(=O)c1cccc(NC(=O)c2cc(-c3cc(OC)c(OC)c(OC)c3)nc3ccc(Br)cc23)c1 | inactive |
| COc1ccc2nc(-c3cc(OC)c(OC)c(OC)c3)cc(C(=O)NCC(=O)Nc3ccc(C(C)=O)cc3)c2c1 | active |
| COc1cc(-c2cc(C(=O)Nc3cccc(C(C)=O)c3)c3ccccc3n2)cc(OC)c1OC | inactive |
| CCOC(=O)c1ccc(NC(=O)c2cc(-c3cc(OC)c(OC)c(OC)c3)nc3ccccc23)cc1 | inactive |
| CCOC(=O)c1cccc(NC(=O)c2cc(-c3cc(OC)c(OC)c(OC)c3)nc3cc(Cl)ccc23)c1 | inactive |
| CCOC(=O)c1cccc(NC(=O)CNC(=O)c2cc(-c3cc(OC)c(OC)c(OC)c3)nc3ccc(Br)cc23)c1 | active |
